# Source: PubChem BioAssay (NCATS)
# Results filed as inconclusive are left out. Activity calls are given as the source filed them. Calls follow the shape of the dose curve; as a rule, active = well fitted curve in the direction sought with a large enough effect; inconclusive = small, poorly fitted or top-dose-only effect, or another doubt; inactive = no such curve, though single readings can be large or run the other way.
# Test: KB-8-5-11 P-gp reporter qHTS against the NCATS DSHEA and TCM libraries (AID 1919977); also: 0% is about no effect
# Details: KB-8-5-11 cells; series mostly up to 26.1 µM; activity change, negative = inhibition: at the top concentration
# Source text: Assay Development and Screening Technology Laboratory (ADST)
# National Center for Advancing Translational Sciences (NCATS), Rockville, MD
# National Institute of Health (NIH), Bethesda, Maryland
# Dietary Supplements and Natural Products have minor oversight of their safety and efficacy. We assembled a collection of Dietary Supplements and Natural Products (DSNP) as well as Traditional Chinese Medicinal (TCM) Plant extracts, which were screened against an in vitro panel of assays, including a liver cytochrome p450 enzyme panel, CAR/PXR signaling pathways, and P-gp transporter assays, to assess their activity. This pipeline facilitated the interrogation of Natural Product-Drug Interaction (NaPDI) through prominent metabolizing pathways. In addition, we compared the activity profiles of the DSNP/TCM substances with those of an approved drug collection. Many of the approved drugs have well-annotated mechanisms of action (MOA) while the MOAs for most of the DSNP and TCM samples remain unknown. Based on the premise that compounds with similar activity profiles tend to share similar targets or MOA, we clustered the library activity profiles to identify overlap with the NCATS Pharmaceutical Collection to predict the MOAs of the DSNP/TCM substances. Overall, we highlight four significant bioactivity profiles (measured by p-values) as examples of this prediction. To assess broad cytotoxicity, we employed screening against a HepG2 cell line. In addition, transporter-mediated drug interactions are utilized in the characterization of DDIs using a P-glycoprotein (P-gp) assays. To profile potential P-gp activity, a differential cell viability was measured against two cell lines: a parental KB-3-1 human cervical adenocarcinoma cell line and the drug-resistant subline KB-8-5-11 that overexpresses P-gp.
# To this end, we profiled both collections for potential CAR and/or PXR activity, employing a previously published 1536-well qHTS assay.
# [1] Lee TD, et al. A High-Throughput Screen of a Library of Therapeutics Identifies Cytotoxic Substrates of P-glycoprotein. Mol Pharmacol. Nov 2019;96(5):629-640. doi:10.1124/mol.119.115964
# PROTOCOL TABLE (as described by Inglese J, Shamu CE and Guy RK. 2007)
# SEQUENCE No. (e.g., 1, 2, 3, etc.); PARAMETER (e.g., Cells, Incubation, Reagent, etc.); VALUE; DESCRIPTION.
# 1; Cells; 5 uL; KB-8-5-11 cells, white solid-bottom tissue treated Greiner plate.
# 2; Incubation; 4 hrs; 37C, 95% humidity, 5% CO2.
# 3; Compounds and control; 23 nL; Kalypsis pin tool (Wako USA) equipped with a 1536-well pin head to transfer to the assay plates.
# 4; Incubation; 72 hrs; 37C, 95% humidity, 5% CO2.
# 5; Reagent; 2.5 uL; CellTiter-Glo.
# 6; Centrifuge; 1000 RPM; 15 seconds.
# 7; Incubation; 30 min; room temperature.
# 8; Read; Luminescence; ViewLux plate reader.
# NOTES (numbers refer to Sequence numbers above)
# 1. P-gp-overexpressing subline KB-8-5-11 were maintained in DMEM (Thermofisher catalog #11965) with 10% FBS and 1% penicillin/streptomycin at 37C in 5% CO2. For KB-8-5-11 cells, colchicine was added to the medium at a concentration of 100 ng/ml (after initial cell attachment). For the screen, assay medium was identical to culture medium except for KB-8-5-11, where colchicine was excluded from the medium. Briefly, 5 uL of cells at 1 x 10^5 cells/mL (500 cells/well) were dispensed into a 1536-well white solid-bottom tissue treated plate (Greiner Bio-One) using a Multidrop Combi dispenser.
# 2. Plates were incubated at 37C, 95% humidity, 5% CO2 for ~4 hours to allow for cell attachment.
# 3. Compounds and intraplate control (Bortezomib; final concentration range 228 pM - 7.5 uM) were transferred (16 nL) via pintool (Wako Automation), for a final concentration of 15.6 nM - 30.0 uM (most substances).
# 4. Plates were incubated for ~72 hours at 37C, 95% humidity, 5% CO2.
# 5. Plates were then dispensed with 2.5 uL of CellTiter-Glo.
# 6. The assay plates were centrifuged for 15 seconds at 1,000 RPM's.
# 7. The plates were incubated for 30-minute at room temperature.
# 8. […]
row,SMILES,"activity change, negative = inhibition"
1,COc1cc(O)c2c(c1)C(=O)c1cc(C)cc(O)c1C2=O,-13.3% (inactive)
2,O=C1c2c(O)cccc2[C@@H]([C@@H]2O[C@H](CO)[C@@H](O)[C@H](O)[C@H]2O)c2cc(CO)cc(O)c21,-3.41% (inactive)
3,O=c1cc(-c2ccc(O)c(O)c2)oc2cc(O)cc(O)c12,-19.7% (inactive)
4,C=C1C[C@@]23CC[C@H]4[C@@](C)(CCC[C@@]4(C)C(=O)OC4OC(CO)C(O)C(O)C4O)[C@@H]2CC[C@]1(OC1OC(CO)C(O)C(O)C1OC1OC(CO)C(O)C(O)C1O)C3 (stereo partly specified),12.9% (inactive)
5,CCCCCC(=O)CC,-1.5% [at 79.1 µM] (inactive)
6,Cc1ncc(C[n+]2csc(CCO)c2C)c(N)n1,13.3% (inactive)
7,O=C(O)/C=C/c1ccc(O)c(O)c1,14.2% (inactive)
8,CCCCCCCCCC(=O)O,-12.2% (inactive)
9,C=C/C(C)=C/C/C=C(\C)CCC=C(C)C,-14.8% [at 44.5 µM] (inactive)
10,CC(C)c1ccc(C=O)cc1,-4.27% [at 44.5 µM] (inactive)
11,CC1=CCC(O)(C(C)C)CC1 (stereo unspecified),-4.67% [at 44.5 µM] (inactive)
12,CCCCCCCCCCCCCC(=O)OCC(O)CO (stereo unspecified),-12.8% [at 44.5 µM] (inactive)
13,O=C(O)/C=C/c1ccccc1,-1.16% [at 44.5 µM] (inactive)
14,CC1=CCC(=C(C)C)CC1,-6.75% [at 44.5 µM] (inactive)
15,COc1ccc(-c2coc3cc(O)ccc3c2=O)cc1,-8.89% (inactive)
16,CC(=O)OC/C=C/c1ccccc1,-10.9% [at 44.5 µM] (inactive)
17,C[C@@]12C[C@@]3(O)O[C@@H](O1)[C@]1(COC(=O)c4ccccc4)[C@@H]3C[C@@]12O[C@@H]1O[C@H](CO)[C@@H](O)[C@H](O)[C@@H]1O,-0.948% (inactive)
18,CCCCCCCCCCCC(=O)OCC(O)CO (stereo unspecified),-5.44% (inactive)

row,SMILES,"activity change, negative = inhibition"
1,O=C(/C=C/c1ccc(O)c(O)c1)OC(Cc1ccc(O)c(O)c1)C(=O)O (stereo unspecified),-3.13% (inactive)
2,C=C(CO)C(=O)O[C@H]1CC(=C)[C@@H]2C[C@H](O)C(=C)[C@@H]2[C@H]2OC(=O)C(=C)[C@@H]21,-2.08% (inactive)
3,C=C(C)[C@H]1CC=C(CO)CC1,-8.28% (inactive)
4,O=C(O)c1ccccc1,-9.32% (inactive)
5,Cc1cc2nc3c(=O)[nH]c(=O)nc-3n(CC(O)C(O)C(O)CO)c2cc1C (stereo unspecified),-7.39% (inactive)
6,CC(C)=CCC(O)/C(C)=C/CO[C@@H]1O[C@H](CO)[C@@H](O)[C@H](O)[C@H]1O (stereo partly specified),14.7% (inactive)
7,O=c1c(-c2ccc(O)cc2)coc2cc(O[C@@H]3O[C@H](CO)[C@H](O)[C@H](O)[C@H]3O)ccc12,6.43% (inactive)
8,C=CC(=C)CCC=C(C)C,-5.04% (inactive)
9,C=C(C)[C@@H]1CC=C(C=O)CC1,-5.92% [at 44.5 µM] (inactive)
10,CC(=O)C1=C(O)C=C2Oc3c(C(C)=O)c(O)c(C)c(O)c3[C@]2(C)C1=O,10.8% (inactive)
11,CCCCCCCCCC=O,-9.33% [at 44.5 µM] (inactive)
12,CC(C)(CO)[C@@H](O)C(=O)NCCC(=O)O,15.9% (inactive)
13,O=c1cc(-c2ccc(O)cc2)oc2cc(O)cc(O)c12,-8.58% (inactive)
14,CC(=O)O[C@@H]1C[C@@H](C)[C@](O)(CCC2=CC(=O)OC2)[C@@]2(C)CCCC(C)(C)C12 (stereo partly specified),-9.32% (inactive)
15,C[N+](C)(C)CCO,-2.62% (inactive)
16,CCCCCCCC(=O)O,-6.49% (inactive)
17,COc1ccc(C(C)=O)c(O)c1,-4.65% (inactive)
18,O=C(/C=C/c1ccc(O)c(O)c1)O[C@@H]1C[C@](O)(C(=O)O)C[C@@H](O)[C@H]1O,6.66% (inactive)
